Data reported in PubChem BioAssay (NCI).
The panel holds about 83,000 compounds, 20% with a hit somewhere; the sample as a whole holds those more often.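 Compound tested at a single concentration for 48 hours in 96-well plates; a percent growth value below 10 was scored as active.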 Unmarked numbers belong to inactive results. Calls of active or inactive are those of the source.

How the values were obtained:
Experiment in all cases: NCI-60 one-dose screen, 48 h (100 = growth as untreated, 0 = no growth, -100 = all killed)
Conditions in all cases: 10 µM unless noted
[1] = tested on: DU-145 prostate
[2] = tested on: K-562 leukemia
[3] = tested on: MALME-3M melanoma
[4] = tested on: MDA-MB-231 breast
[5] = tested on: SF-268 CNS
[6] = tested on: SF-295 CNS
[7] = tested on: SF-539 CNS
[8] = tested on: UACC-257 melanoma
[9] = tested on: M14 melanoma
[10] = tested on: HCT-15 colon
[11] = tested on: HT29 colon
[12] = tested on: SNB-75 CNS
[13] = tested on: SNB-19 CNS
[14] = tested on: U251 CNS
[15] = tested on: PC-3 prostate
[16] = tested on: SK-MEL-5 melanoma
[17] = tested on: LOX IMVI melanoma
[18] = tested on: SK-MEL-28 melanoma
[19] = tested on: RXF 393 renal
[20] = tested on: UACC-62 melanoma

Row | Structure (SMILES) | growth [1] | growth [2] | growth [3] | growth [4] | growth [5] | growth [6] | growth [7] | growth [8] | growth [9] | growth [10] | growth [11] | growth [12] | growth [13] | growth [14] | growth [15] | growth [16] | growth [17] | growth [18] | growth [19] | growth [20]
1 | CCN(CC)CCCCCNc1cc(OC(=O)c2ccccc2)cc2cccnc12 | 111% | 23.8% | 95.3% | 88.2% | 93.2% | 110% | 150% | 120% | 101% | 78.5% | 20.3% | 70.9% | 101% | 98.2% | 77% | 138% | 58.1% | 121% | – | –
2 | N=c1ccc2nc3c(cc(N)c4ccccc43)oc-2c1 | -100% (active) | -67.3% (active) | -91.5% (active) | -52.8% (active) | -59.2% (active) | -69.8% (active) | -98.9% (active) | -91.5% (active) | -100% (active) | -69.9% (active) | -63% (active) | -100% (active) | -94.7% (active) | -87.8% (active) | -39.3% (active) | -100% (active) | -95.6% (active) | -78.8% (active) | – | –
3 | Cn1cc(-c2csc(-c3cn(C(=O)OC(C)(C)C)c4ccc(Br)cc34)n2)c2cccnc21 | 108% | 97.6% | – | 75.3% | 94.7% | 79.8% | 106% | 114% | 104% | 93.4% | 93.4% | 78.9% | 93.2% | 87.4% | 87.5% | 97% | – | 108% | 88.5% | 91%
4 | Oc1ccccc1/C=N\NC(=S)Nc1ccc(F)cc1 | 30.4% | 14.9% | – | 49% | 27.8% | 11.6% | 23.9% | 15.4% | -30.4% (active) | 21.8% | 39.1% | 43.1% | 36% | 27.7% | 40% | 6.1% (active) | – | 30.8% | 20.1% | 2.27% (active)
5 | Cn1cc(-c2nc(-c3c[nH]c4ncccc34)cs2)c2ccccc21 | 99.9% | 65.5% | – | 42.9% | 99.3% | 98% | 99.9% | 95.5% | 81.1% | 64.3% | 88.2% | 77.6% | 92.8% | 96.6% | 80.6% | – | – | 105% | 84.3% | 84.6%
6 | Nc1ccc(Br)cn1 | 112% | 117% | – | 99.3% | 110% | 114% | 99.1% | 106% | 98.6% | 102% | 104% | 87.3% | 107% | 108% | 98.9% | – | – | 107% | 108% | 97.3%
7 | Cc1cc(C=O)c(C)c2c1[nH]c1ccccc12 | 107% | 97.8% | – | 90.5% | 96.8% | – | 95.9% | 78.6% | 105% | 99.8% | 93.2% | 78.7% | 94.6% | 94.1% | 92.5% | 112% | 81.5% | 110% | 117% | 57.3%
8 | C#CCC(C)(O)/C=C/C1=C(C)CCCC1(C)C (centres undefined) | 103% | – | 90% | 99.3% | 95.6% | 95.4% | 102% | 76.4% | 89.4% | 107% | 86.2% | 87% | 95.8% | 86.1% | 77.6% | 98.4% | 96.4% | 101% | 100% | –
9 | O=C(N/N=C\c1ccccc1O)C1CC1 | 108% | 113% | – | 103% | 98.7% | 110% | 110% | 94.7% | 109% | 92.5% | 107% | 98.1% | 101% | – | 92% | 109% | – | 114% | 112% | 102%
10 | COc1ccc2c(c1)c(-c1nc(-c3c[nH]c4ncccc34)cs1)cn2C | 72.5% | 41% | – | 55.3% | 97% | 86% | 66.2% | 85.1% | 63.7% | 51.6% | 55.6% | 76.1% | 92.7% | 75.3% | 61.1% | 79.4% | – | 87.9% | 57.2% | 67.6%
11 | Cn1cc(-c2nc(-c3cn(C)c4ncccc34)cs2)c2cc(F)ccc21 | 57.4% | 16% | – | 47.1% | 52.2% | 16.3% | 26.6% | 61.7% | – | 21.3% | 8.87% (active) | 29.1% | 46.4% | 31.8% | 47.1% | – | – | 50.9% | 30.8% | 41.7%
12 | S=c1[nH]nc2ccccn12 | 114% | 92.6% | – | 103% | 117% | 108% | 99.1% | 108% | 108% | 101% | 87.5% | 88.7% | 110% | 114% | 108% | 92.3% | – | 109% | 119% | 108%
13 | C/C(=N\Nc1ccc2ccccc2n1)c1ccccn1 | 13.1% | 2.37% (active) | – | -5.17% (active) | -3.84% (active) | – | -44.2% (active) | -22.6% (active) | -24.6% (active) | 22.6% | -2.94% (active) | 35.3% | 23.8% | 4.2% (active) | 4.97% (active) | -57.5% (active) | -19.8% (active) | 30.2% | 9.99% (active) | -54.8% (active)
14 | CCOC(=O)c1ccc2c(c1)[n+](=O)c(C(=O)C1CCCS1)c(C(F)(F)F)n2[O-] (centres undefined) | -96.5% (active) | -52.6% (active) | – | -76.8% (active) | -89.6% (active) | -88% (active) | -83.8% (active) | -90.4% (active) | -96.6% (active) | -72% (active) | -82.4% (active) | -100% (active) | -77.4% (active) | -100% (active) | -75.4% (active) | -96.9% (active) | – | -93.6% (active) | -92.3% (active) | -80.4% (active)
15 | Cn1cc(-c2nc(-c3c[nH]c4ncccc34)cs2)c2cc(F)ccc21 | 64.4% | 6.15% (active) | – | 20% | 44.4% | 19.9% | 53.9% | 53.3% | 20.5% | 19.6% | 19.6% | 31.6% | 53.3% | 36.7% | 33.6% | – | – | 60.5% | 43.8% | 47.6%
16 | COC(=O)C(N)CSC(c1ccccc1)(c1ccccc1)c1ccccc1 (centres undefined) | -24.3% (active) | – | 31.8% | 3.44% (active) | 28.4% | – | -11.7% (active) | – | -6.93% (active) | 28% | 1.58% (active) | 31.4% | 63.7% | 23.3% | 25.1% | 23.9% | 35.2% | 49.5% | 1.07% (active) | 54.3%
17 | Brc1ccc2[nH]cc(-c3nc(-c4c[nH]c5ncccc45)cs3)c2c1 | 39.8% | 4.74% (active) | – | 24.9% | 59% | 5.5% (active) | 50.9% | -6.38% (active) | 8.64% (active) | -32.3% (active) | 9.69% (active) | 37.3% | 68.8% | 27.7% | 38.1% | 54.7% | – | 71.6% | 21.8% | 41.9%
